A549 viability = A549 cytotoxicity, counter-screen for Nrf2 inhibitors; A549 ARE-Fluc cells, CellTiter-Fluor viability, 18-24 h; Potency, µM (titrated, usually from 46 µM), without a hit: top-dose activity change, negative = cytotoxicity, most hits filed as inhibitors; 390,000 tested, 0.16% active; also: potency is read from the fitted curve at half-maximal effect
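Cytotoxicity counterscreen: CellTiter-Fluor fluorescence was measured in A549 ARE_Fluc cells after 18-24 h of compound exposure in a concentration series. The subsequent BugLite luminescent read reports ARE-luciferase activity.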
Nrf2 block = blocks Nrf2 signaling; Potency, µM (doses to about 46 µM), for inactives: at the top dose activity change, negative = inhibition, usual class: inhibitors; 360,000 tested, 2.1% active; A549 ARE-Fluc reporter, luciferase luminescence, 18-24 h; also: potency is read from the fitted curve at half-maximal effect; nearly all actives have a fitted effect of over 60% in size
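Two sequential reads on A549 ARE_Fluc cells exposed to compound for 18-24 h: a CellTiter-Fluor fluorescence read for viability, then a luciferase luminescence read for Nrf2/ARE activity.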
PI4K2A inh = inhibitors of human PI4K2A; Q9BTU6; purified PI4K2A, ADP-Glo luminescence, 1 h; hits give low values; activity change, negative = inhibition, % at 76.9 µM; 420,000 tested, 0.13% active; AID 1346378; in the data active = activity change below about -50%; inconclusive = mostly about -30% to -49%;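 also: -100% = wells without enzyme as full effect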
Target sequence (Q9BTU6 whole entry, looked up): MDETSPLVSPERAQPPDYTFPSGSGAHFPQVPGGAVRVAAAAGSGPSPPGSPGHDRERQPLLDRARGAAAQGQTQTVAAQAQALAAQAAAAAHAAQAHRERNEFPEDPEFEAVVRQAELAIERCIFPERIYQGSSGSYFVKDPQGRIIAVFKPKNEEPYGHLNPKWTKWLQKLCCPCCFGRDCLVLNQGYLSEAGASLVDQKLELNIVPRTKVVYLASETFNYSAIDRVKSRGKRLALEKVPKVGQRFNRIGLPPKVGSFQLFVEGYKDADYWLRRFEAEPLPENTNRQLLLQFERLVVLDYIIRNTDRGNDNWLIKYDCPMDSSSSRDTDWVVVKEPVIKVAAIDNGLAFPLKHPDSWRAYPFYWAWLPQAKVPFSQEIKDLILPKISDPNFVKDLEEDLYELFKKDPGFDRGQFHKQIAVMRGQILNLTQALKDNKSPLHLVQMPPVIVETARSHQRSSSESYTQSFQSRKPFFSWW
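ADP-Glo luminescence measured ADP generated by PI4K2A enzyme (4 ug/mL before mixing) with 1.2 mM PI substrate (pre-mix) and 300 microM ATP (pre-mix). Tris pH7.5 buffer with MgCl2, Triton X-100; 1 h reaction at ambient temperature.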
KB-V1 cytotox = kills drug-selected multidrug resistant KB-V1 cells | AID 1347076 | KB-V1 MDR cells viability, CellTiter-Glo, 72 h | Potency, µM (top dose mostly 46.1 µM), most hits filed as cytotoxic | 400,000 tested, 3.4% active; also: potency is read from the fitted curve at half-maximal effect; nearly all actives have a fitted effect of over 60% in size
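KB-V1 cells (P-gp-expressing MDR subline of KB-3-1) in phenol-red-free DMEM with 10% FBS were exposed to library compounds over a concentration series for 72 h at 37 degrees C. Viability read by CellTiter-Glo luminescence; concentration-effect curves fitted after normalization.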
Giardia kill = kills Giardia lamblia; Giardia lamblia trophozoite viability; activity change, % at 7.66 µM, hits read low; 340,000 tested, 0.15% active; in the data active = activity change below about -80%; inconclusive = between about -30% and that limit;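 also: parasites exposed to compound for two days anaerobically before the ATP read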
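Media and compound were dispensed first, then trophozoites at 100 cells/well; plates sat 48 hrs at 37 deg C without oxygen before ATP luminescence reagent was added and read after 15-30 min at room temperature.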
KB-3-1 cytotox = kills parental KB-3-1 adenocarcinoma cells | KB-3-1 viability, CellTiter-Glo ATP luminescence, 72 h | Potency, µM (series often up to 46.1 µM), hits mostly cytotoxic | 400,000 tested, 1.4% active; also: potency is read from the fitted curve at half-maximal effect; nearly all actives have a fitted effect of over 60% in size
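72 h, 37 °C compound treatment of KB-3-1 parental cells; CellTiter-Glo added, 10 min, luminescence read. Data corrected against DMSO-only plates and normalized before curve fitting.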
* hit, by the source's call; i = inactive; ? = inconclusive; / = not tested or not shown. Compounds with a hit are over-represented: about 5.7% of the library has one in this group of screens. Unless noted, calls follow the shape of the dose curve; as a rule, active = well fitted curve in the direction sought with a large enough effect; inconclusive = small, poorly fitted or top-dose-only effect, or another doubt; inactive = no such curve, though single readings can be large; an effect the other way counts as inactive or inconclusive. Unless noted, % is scaled to controls: 0 for no effect and ±100 for the full control effect.

SMILES	A549 viability	Nrf2 block	PI4K2A inh	KB-V1 cytotox	Giardia kill	KB-3-1 cytotox
O=C(O)c1ccc(=O)[nH]c1	/	/	-3.8	/	/	/
CN1CCN(c2cccc3c2C(=O)c2ccccc2C3=O)CC1	-19.0%	2.0%	-8.2	18.4µM*	24.1	?
Cc1cc(OCC(=O)N2CCN(CC(=O)N3CCOCC3)CC2)c(C(C)C)cc1Cl	-12.3%	-23.9%	1.4	i	5.1	i
C[C@H]1CC[C@@H]2[C@@H](C)[C@H]3[C@H](C[C@H]4[C@@H]5CC=C6C[C@@H](O[C@@H]7O[C@H](CO)[C@H](O)[C@H](O[C@@H]8O[C@H](CO)[C@@H](O)[C@H](O)[C@H]8O)[C@H]7O[C@@H]7O[C@@H](C)[C@H](O)[C@@H](O)[C@H]7O)CC[C@]6(C)[C@H]5CC[C@]34C)N2C1	-17.5%	-21.5%	-3.8	?	-3.3	i
CC(C)C(C(=O)NC(C)(C)C)N1C(=O)CN=C(c2ccccc2)c2ccccc21 (stereo not given)	/	/	-7.0	/	/	/
Cc1nc2cc(C(F)(F)F)ccc2n1C1CCN(Cc2nnnn2Cc2cccs2)CC1	-5.2%	?	0.1	?	1.8	i
CCCCCSc1cc(OC)c(CCN)cc1OC	15.9%	/	1.9	?	-0.2	20.6µM*
CCN1/C(=C/C=C/C2=[N+](CC)c3ccccc3C2(C)C)C(C)(C)c2ccccc21	/	/	?	8.2µM*	/	0.0065µM*
C/C(CC(c1ccccc1)c1c(O)c2ccccc2oc1=O)=N\Nc1ccc([N+](=O)[O-])cc1[N+](=O)[O-] (stereo not given)	?	23.1µM*	4.1	i	28.3	i
Cc1cc(C(=O)OCC(=O)Nc2ccc(F)cc2)c(C)n1C1CC1	-1.7%	-5.8%	0.3	23.1µM*	12.1	i
O=C(Cc1coc2cc3c(cc12)CCC3)OCC(=O)N1CCCC1=O	2.5%	?	0.3	i	-2.6	i
O=c1[nH]c(=S)n(Cc2ccco2)c(O)c1C=NCc1cccs1	-0.2%	-3.6%	-56.6*	i	26.5	i
Cc1cc(N2CCCCC2)nc2ccc(NC(=O)/C=C/c3ccc(OC(C)C)cc3)cc12	-9.2%	?	-0.1	i	/	i
Cc1cc(C(=O)CN2C(=O)c3ccccc3C2=O)c(C)n1C1CC1	3.1%	?	4.9	i	-10.9	i
CNc1ccc2oc(C[C@H]3O[C@@]4(CC[C@H]3C)O[C@H]([C@H](C)C(=O)c3ccc[nH]3)[C@H](C)C[C@H]4C)nc2c1C(=O)O	3.66µM*	1.16µM*	?	3.66µM*	-4.4	4.11µM*
Cc1ccc(C[n+]2c(-c3ccc(C)cc3)cc(-c3ccc(C)cc3)cc2-c2ccc(C)cc2)cc1	18.4µM*	5.17µM*	-1.4	?	2.9	5.8µM*
CC(C)CCOP(=O)(c1ccc(N(C)C)cc1)C(O)c1ccc(Cl)cc1Cl (stereo not given)	?	?	-3.0	?	25.9	?
CCOC(=O)CCCc1cc[c]([Sb](=[O])([OH])[OH])cc1	-2.0%	0.0%	/	i	-10.6	i
CC(=O)C1CCC2C3CCC4CC(O)CCC4(C)C3CCC12C (stereo not given)	-5.8%	4.7%	4.3	i	22.8	i
C[C@@H]1O[C@@H](O[C@@H]2C=C3CC[C@@H]4[C@H](CC[C@]5(C)[C@@H](c6ccc(=O)oc6)CC[C@]45O)[C@@]3(C)CC2)[C@H](O)[C@H](O)[C@H]1O	/	/	4.1	/	/	/
CC(=O)OC(C)(C)/C=C/C(=O)[C@](C)(O)C1[C@H](O)C[C@@]2(C)C3CC=C4C(C[C@H](O)C(=O)C4(C)C)[C@]3(C)C(=O)C[C@]12C (stereo not given in full)	0.651µM*	?	-8.4	0.92µM*	3.8	0.0366µM*
Nc1nonc1OCCCCOc1nonc1N	-1.2%	-9.0%	-0.6	i	-8.1	i
COc1ccc(-c2nc(NC(=O)Cn3c(=O)oc4ccccc43)sc2C)cc1	-17.3%	18.4µM*	-6.3	i	0.8	i
COc1ccc(CCNc2nc3c(c(=O)n(C)c(=O)n3C)n2Cc2ccc(F)cc2)cc1OC	-13.7%	16.4µM*	-5.7	2.06µM*	/	18.4µM*
C=C(C=O)CC1CC(O)[C@]2(C)OC3CC4OC5C[C@]6(C)O[C@]7(C)CCC8OC9C[C@]%10(C)OC%11C(C)=CC(=O)OC%11CC%10OC9C[C@@H](C)C8OC7CC6O[C@]5(C)C/C=C\C4OC3CC2O1 (stereo not given in full)	/	/	-9.3	/	/	/
SMILES	A549 viability	Nrf2 block	PI4K2A inh	KB-V1 cytotox	Giardia kill	KB-3-1 cytotox
CCOc1ccc(Nc2c(S(=O)(=O)c3ccc(C)cc3)cnc3ccc(F)cc23)cc1	-11.1%	?	-3.1	i	/	i
CCC(=NCCC(c1ccccc1)c1ccccc1)c1c(O)n(C)c(=O)n(C)c1=O	1.7%	-22.0%	0.8	?	-17.1	?
Cn1cc(C(=O)OCC(=O)Nc2ccccc2)c2ccccc21	-1.9%	?	-3.8	20.6µM*	-7.4	i
Cn1c(=O)n(C)c2cc(CNCCc3ccccc3)ccc21	-9.0%	-13.6%	0.6	i	/	i
O=C(Cc1ccc(Cl)c(Cl)c1)N1CCCCC1CN1CCCC1 (stereo not given)	/	/	-5.5	/	/	/
Cc1ccc(CN2C(=O)c3ccccc3Sc3ccc(C(=O)N4CCC5(CC4)OCCO5)cc32)cc1	-11.3%	/	1.3	/	/	/
Cc1nnc2n1-c1sc(CCc3ccc(CC(C)C)cc3)cc1C(c1ccccc1Cl)=NC2C (stereo not given)	/	/	3.8	/	/	/
COC(=O)C1=C(c2ccc(OCc3ccccc3)cc2)C[C@@H]2CC[C@H]1N2C(=O)NCc1cccc(OC)c1	-12.0%	23.1µM*	0.4	?	14.1	?
CC(N)C(=O)NC1C2C(=C(O)CC(O)C2O)C(=O)OC1(C)C(Cl)Cl (stereo not given)	2.06µM*	1.64µM*	2.4	18.4µM*	-13.8	2.06µM*
COC(=O)C1=C(c2cccc(OCc3ccccc3)c2)C[C@@H]2CC[C@H]1N2C(=O)NCc1ccccc1	-8.1%	?	4.7	?	-12.3	?
Cc1ccccc1-n1c(/C=C/c2c(C)[nH]c3ccccc23)nc2ccccc2c1=O	?	20.6µM*	1.1	/	/	/
Cc1nc2cc(C(F)(F)F)ccc2n1C1CCN(Cc2nnnn2Cc2ccc3c(c2)OCO3)CC1	3.0%	?	-0.1	18.4µM*	-4.9	?
COc1ccc(N2CCN(CCCNC(=O)c3cnn(-c4ccc(F)cc4)c3-n3cccc3)CC2)cc1	0.7%	?	-6.5	?	/	23.1µM*
O=C(Nc1ccncc1)c1cccn(Cc2ccccc2)c1=O	-1.0%	?	0.9	5.8µM*	7.7	?
CCN(CC)CCOC(=O)c1ccc(NC(=O)CCn2c(=O)oc3ccccc32)cc1	?	2.2%	-4.0	i	/	i
CSc1cccc(NC(=O)C2CCN(C(=O)c3cnn(-c4ccccc4)c3-n3cccc3)CC2)c1	-22.2%	23.1µM*	0.4	i	/	?
CCN(CCCl)c1cc(CN(C)C)cc(NC(=O)c2ccc(C(=O)Nc3cc(CN(C)C)cc(N(CC)CCCl)c3)cc2)c1	13µM*	2.91µM*	-1.4	i	3.3	0.517µM*
COc1ccc(CCn2c(O)c(C=Nc3ccc(F)cc3)c(=O)[nH]c2=O)cc1OC	-0.4%	?	-1.0	i	-5.5	i
